In the library only some 1.8% were active in any assay of this set; here they are far more common.
PTHR1 agonist: qHTS for PTHR1 Agonists: Primary Screen. Parathyroid hormone/parathyroid hormone-related peptide receptor (Homo sapiens), Q03431. HEK293 GP2 PTHR1 cells, GloSensor cAMP luminescence, 1 h. Potency, µM (titrated, usually from 115 µM), most hits filed as activators. actives 0.075% (n = 410,000); note: nearly all actives have a fitted effect of over 55% in size
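HEK-293-derived GP2 cells expressing PTHR1 and a GloSensor cAMP reporter, 3,000/well, plated overnight, given luciferin plus IBMX (each 0.5 mM as added) for 1 h at 37 °C, then compound for 1 h at 37 °C. Luminescence was read after 15 min at room temperature.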
HEK293 tox: qHTS of GLP-1 Receptor Inverse Agonists: Cytotox Screen | Potency, µM (doses to about 38.3 µM), most hits filed as inhibitors | HEK293 cAMP-luciferase reporter cells, luminescence, 24 h | actives 0.13% (n = 410,000);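 note: loss of luciferase light is scored as toxicity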
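Cells in DMEM/10% Nu serum/1% pen-strep, 1536-well format. Pre-incubated 12 h, dosed with 23 nL compound, incubated a further 24 h. Luciferase detection, 12 min at room temp, luminescence.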
GLP-1R inv ag: qHTS of GLP-1 Receptor Inverse Agonists (Inhibition Mode). Glucagon-like peptide 1 receptor (Homo sapiens), P43220. HEK293 GLP-1R CRE-luciferase, luminescence, 24 h; GLP-1R form is constitutively active. actives 1.6% (n = 410,000). Potency, µM (doses to about 38.3 µM), hits mostly inhibitors; note: nearly all actives have a fitted effect of over 55% in size
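Assay principle: reduced luminescence from a cAMP-responsive reporter in HEK293 cells co-expressing a constitutively active GLP-1R. Conditions: 24 hr compound incubation, 37 deg C, 5% CO2.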
GLP-1R agonist: qHTS of GLP-1 Receptor Agonists. actives 0.007% (n = 380,000). Potency, µM (titrated, usually from 45.6 µM), most hits filed as activators. HEK293 GLP-1R CRE-luciferase, luminescence, 4-6 h; cells express a hypersensitive GLP-1R form. AID 624172, 2012
TSHR antag: Antagonists of the Thyroid Stimulating Hormone Receptor: HTS campaign. Thyrotropin receptor (Homo sapiens), P16473. activity change, negative = inhibition, % at 11.5 µM. TSHR-expressing cells, TSH-stimulated cAMP HTRF, 2 h; active compounds read low. AID 504810, 2011. actives 0.2% (n = 330,000);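 active = activity change below a set negative limit, meaning inhibition stronger than a set level, cut at about -70% in these data; inconclusive = activity change between two set negative limits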
Target sequence (P16473 whole entry, looked up): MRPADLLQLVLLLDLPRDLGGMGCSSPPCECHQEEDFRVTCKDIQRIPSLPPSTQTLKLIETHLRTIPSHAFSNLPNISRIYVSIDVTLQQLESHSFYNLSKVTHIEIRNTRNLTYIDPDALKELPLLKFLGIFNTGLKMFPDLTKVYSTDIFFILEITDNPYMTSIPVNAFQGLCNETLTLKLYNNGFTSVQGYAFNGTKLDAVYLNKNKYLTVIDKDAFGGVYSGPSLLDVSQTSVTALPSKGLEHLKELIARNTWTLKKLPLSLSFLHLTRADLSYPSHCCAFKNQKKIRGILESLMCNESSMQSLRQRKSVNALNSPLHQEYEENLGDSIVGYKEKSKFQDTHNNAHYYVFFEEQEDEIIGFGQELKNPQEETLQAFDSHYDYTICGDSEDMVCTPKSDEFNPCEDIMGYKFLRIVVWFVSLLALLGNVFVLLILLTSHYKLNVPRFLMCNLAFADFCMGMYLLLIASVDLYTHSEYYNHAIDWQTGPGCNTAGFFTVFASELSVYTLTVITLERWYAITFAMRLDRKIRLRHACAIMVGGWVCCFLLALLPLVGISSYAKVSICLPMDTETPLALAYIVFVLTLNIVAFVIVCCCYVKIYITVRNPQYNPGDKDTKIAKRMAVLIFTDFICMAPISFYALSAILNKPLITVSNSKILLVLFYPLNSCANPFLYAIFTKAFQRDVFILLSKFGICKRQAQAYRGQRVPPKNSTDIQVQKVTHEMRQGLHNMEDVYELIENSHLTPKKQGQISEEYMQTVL
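Read-out is FRET at 665 nm (cryptate excitation 337 nm) from a cryptate-tagged anti-cAMP antibody, competed by cell cAMP against cAMP-d2. Compounds are tested on freshly harvested TSHR cells challenged with 4nM TSH (EC80) for 2 hours at 37 deg C.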
Of the large screens only hits and unclear results are named; the others gave an inactive call. Unless noted, calls come from the whole dose curve; as a rule, active = well fitted curve in the direction sought with a large enough effect; inconclusive = small, poorly fitted or top-dose-only effect, or another doubt; inactive = no such curve, though single readings can be large; an effect the other way counts as inactive or inconclusive.

O=C(/C=C/c1cn(-c2ccccc2)nc1-c1cccnc1)N1CCCCC1	none
C[C@H](CO)N1C[C@H](C)[C@H](CN(C)Cc2ccccc2)Oc2ccc(NC(=O)Nc3ccc(F)cc3)cc2C1=O	GLP-1R inv ag 11.2µM
CC(C)c1ccc(S(=O)(=O)N2CCC(C(=O)NCC3(N(C)C)CCCCC3)CC2)cc1	GLP-1R inv ag inconclusive
COc1ccc(NC(=O)/C(Cl)=C(/Cl)S(=O)Cc2ccccc2)cn1 (centres undefined)	HEK293 tox 2.8µM
CCCCCOC(=O)CC(C(=O)OCCCCC)N1CCCCC1 (centres undefined)	GLP-1R inv ag 13µM
CCOC(=O)c1c(-c2ccccc2)oc2ccc(NS(=O)(=O)c3ccccc3)cc12	GLP-1R inv ag inconclusive (no result: GLP-1R agonist, TSHR antag)
Cc1c(Nc2scc(-c3ccccc3)[n+]2-c2ccccc2)c(=O)n(-c2ccccc2)n1C	GLP-1R inv ag inconclusive
Cc1ccc2nc(N(CCCN(C)C)C(=O)CCc3ccccc3)sc2c1	HEK293 tox inconclusive, GLP-1R inv ag inconclusive
CCCCNC(=S)NNC(=O)CCn1cc(C)cn1	HEK293 tox inconclusive, GLP-1R inv ag 7.9µM
CCC(Sc1nnc(-c2ccc(F)cc2)c(-c2ccc(F)cc2)n1)C(=O)NC1CCCC1 (centres undefined)	none (no result: GLP-1R agonist, TSHR antag)
OCCCn1c(-c2ccccc2)csc1=Nc1ccccc1	GLP-1R inv ag 11µM
Cc1ccc(NC(=O)C2CCCN2S(=O)(=O)c2ccc3nc(-c4ccccc4)[nH]c3c2)cc1C (centres undefined)	GLP-1R inv ag inconclusive (no result: GLP-1R agonist, TSHR antag)
CC1CCN(C(=O)Cn2cc(SCC(=O)NCc3ccccc3Cl)c3ccccc32)CC1	GLP-1R inv ag 10µM (no result: GLP-1R agonist, TSHR antag)
COc1cc(NC(=O)C2=CC(c3ccc(F)cc3)=NS(=O)(=O)N2C)cc(OC)c1OC	none (no result: GLP-1R agonist, TSHR antag)
O=S(=O)(Nc1cccc(-c2ccc(N3CCCCCC3)nn2)c1)c1cccc(F)c1	GLP-1R inv ag inconclusive
CCOC(=O)c1cnc2c(OC)cccc2c1Nc1cccc(O)c1	none (no result: TSHR antag)
CN1CCN(c2cc(N3CCN(C(=O)c4ccco4)CC3)c3c4c(onc24)-c2ccccc2C3=O)CC1	HEK293 tox inconclusive, GLP-1R inv ag inconclusive
COCCNC(=O)C1CCN(Cc2cc3ccccc3n2Cc2ccc(C)cc2)CC1	GLP-1R inv ag 10µM (no result: GLP-1R agonist, TSHR antag)
Cc1ccc(C)c(S(=O)(=O)NCc2ccc(C(=O)N3CCC(Cc4ccccc4)CC3)cc2)c1	GLP-1R inv ag 10µM
CC1CCn2c(nc3cc(C(=O)NCc4ccc(F)cc4)ccc32)C1 (centres undefined)	none (no result: GLP-1R agonist, TSHR antag)
O=C(CSc1nc(-c2ccc(Cl)cc2)cs1)Nc1cccc([N+](=O)[O-])c1	GLP-1R inv ag 10µM, TSHR antag inconclusive
CC(C)c1ccc(CNc2nc(-c3ccco3)nn2S(=O)(=O)c2ccc3ccccc3c2)cc1	GLP-1R inv ag inconclusive (no result: GLP-1R agonist, TSHR antag)
CN=C1C=CC(=C(c2ccc(N(C)C)cc2)c2ccc(N(C)C)cc2)C=C1	none (no result: PTHR1 agonist, HEK293 tox, GLP-1R inv ag, TSHR antag)
CCCCCOc1ccc(Cn2c(=O)oc3ccc(C)cc32)cc1OC	GLP-1R inv ag inconclusive (no result: TSHR antag)
Cc1cccc(OC(=O)c2cc(-c3ccc(Cl)cc3)on2)c1C	none (no result: GLP-1R agonist, TSHR antag)
O=C(Nc1ccccc1OCc1ccccc1)c1ccccc1Br	GLP-1R inv ag 10µM
O=S(=O)(Nc1cccc(-c2ccc(N3CCCCCC3)nn2)c1)c1ccccc1F	GLP-1R inv ag inconclusive
CCOc1ccccc1NC(=O)C(NCCc1ccc(OC)cc1)c1ccccc1 (centres undefined)	GLP-1R inv ag inconclusive, TSHR antag -73
Cc1ccc(NC(NC(=O)c2cccs2)C(Cl)(Cl)Cl)cc1 (centres undefined)	GLP-1R inv ag inconclusive
O=C(/C=C/c1ccccc1[N+](=O)[O-])Oc1ccccc1	none (no result: PTHR1 agonist, HEK293 tox, GLP-1R inv ag, GLP-1R agonist)
Cc1ccc(CNC(=O)c2c(-c3ccccc3)sc3ccccc23)o1	GLP-1R inv ag 5µM
COC(=O)c1ccc2c(c1)N(Cc1ccc(F)cc1)C(=O)c1ccccc1S2	GLP-1R inv ag inconclusive (no result: TSHR antag)
Cc1nn(-c2ccc(F)cc2)c(Cl)c1C(=O)OC(C)C(=O)N(C)C1CCCCC1 (centres undefined)	GLP-1R inv ag 5µM
CCc1ccccc1Nc1nc(-c2cccnc2)cs1	GLP-1R inv ag 11µM

Screening results: PubChem, National Center for Advancing Translational Sciences (NCATS)
